Screening results from PubChem.
PNC assembly inh: inhibitors of perinucleolar compartment assembly; hit rate 3.1% among 140,000; activity change (PNC), negative = inhibition, % at 10 µM; PC3M PTB-GFP, PNC prevalence imaging, 16 h; stronger effect = lower value;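 active = readout at or below -70, meaning at least 70% loss of cells showing the perinucleolar compartment, a nuclear body marking cancer cells; inconclusive = readout between -30 and a set limit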
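Read-out is percentage of cells bearing a perinucleolar compartment, from automated 20x imaging of fixed, Hoechst-stained PC3M PTB-GFP cells. Cells were seeded 4 h, then exposed 16 h to compound (23 nl of library stock) in duplicate plates.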
IMPase inh: membrane-permeable compound that blocks inositol monophosphatase; CHO-M1 cells, IP1 accumulation, HTRF TR-FRET ratio; 120,000 tested, under 10 active; P97697; inhibition (IP1 accumulation), % at 46.1 µM; active = well fitted curve in the direction sought with a large enough effect in the signal ratio, not every such curve was filed as active; inconclusive = small, poorly fitted or top-dose-only effect, or a change in a side signal; inactive = no such curve, though single readings can be large or run the other way; the % refers to the signal ratio;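 also: cells stimulated with carbachol in lithium chloride buffer; higher means more IMPase inhibition seen as more IP1 and lower FRET ratio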
Target sequence (P97697 whole entry, looked up): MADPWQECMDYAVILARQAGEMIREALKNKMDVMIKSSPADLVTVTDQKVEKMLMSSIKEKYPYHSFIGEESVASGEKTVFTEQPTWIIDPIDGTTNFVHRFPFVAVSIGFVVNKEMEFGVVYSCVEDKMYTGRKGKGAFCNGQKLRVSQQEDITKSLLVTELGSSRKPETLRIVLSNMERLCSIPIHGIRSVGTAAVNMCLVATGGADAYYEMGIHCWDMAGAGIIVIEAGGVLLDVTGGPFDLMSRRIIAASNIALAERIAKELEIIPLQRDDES
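Carbachol-driven Gq signalling in CHO-M1 cells (2000/well) generates IP1. Compounds that block IMPase raise IP1 and so reduce the FRET signal from Eu-anti-IP1 and d2-IP1 after a 10 min room-temperature lysis.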
IMPase Li cell: cell-permeable IMPase inhibitors with lithium potentiation; hit rate 0.35% among 210,000; AID 1457; Potency, µM (top dose mostly 59.4 µM), actives largely listed as inhibitors; CHO-M1 cells, IP1 TR-FRET (IP-One), carbachol + lithium;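 also: IP1 builds up when IMPase is blocked and the TR-FRET signal falls; nearly all actives have a fitted effect of over 50% in size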
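Lithium-sensitised IP1 accumulation assay; M1-expressing CHO cells treated 30 min at 37C with compound. Competitive antibody detection by time-resolved FRET followed a 10 min room-temperature lysis step.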
NPSR antag: antagonists of human neuropeptide S receptor cAMP signaling; CHO-NPSR cells, cAMP TR-FRET, antagonist mode; Potency, µM (series often up to 38.3 µM), actives largely listed as inhibitors; hit rate 1% among 220,000; AID 1461; also: nearly all actives have a fitted effect of over 50% in size
HPGD block: HPGD (human) dehydrogenase inhibition | P15428 | purified HPGD, NADH fluorescence kinetic, PGE2 substrate | Potency, µM, actives largely listed as inhibitors | hit rate 4.3% among 150,000 | AID 894; active = well fitted inhibition curve with a large enough effect, not every such curve was filed as active; inconclusive = small, poorly fitted or top-dose-only effect, or another doubt; inactive = no such curve, though single readings can be large or run the other way
Target sequence (P15428 whole entry, looked up): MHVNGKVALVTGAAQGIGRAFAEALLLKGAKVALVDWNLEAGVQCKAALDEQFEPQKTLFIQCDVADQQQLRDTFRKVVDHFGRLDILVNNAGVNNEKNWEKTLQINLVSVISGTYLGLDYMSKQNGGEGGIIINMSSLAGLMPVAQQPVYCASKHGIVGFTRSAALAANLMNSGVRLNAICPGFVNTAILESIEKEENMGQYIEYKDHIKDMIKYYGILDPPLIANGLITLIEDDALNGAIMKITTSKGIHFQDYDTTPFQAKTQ
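NADH formation kinetics: reaction with 30 uM PGE2 and 1 mM NAD+ (final), 20 nM enzyme, Tris-HCl pH 8 with Tween 20, after 15 min compound preincubation at room temperature. Fluorescence change, last versus first of five reads.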
ALDH1A1 block: ALDH1A1 (human) enzyme inhibition; Purified ALDH1A1, NADH fluorescence, propionaldehyde substrate; Potency, µM (doses to about 75.3 µM), actives largely listed as inhibitors; hit rate 7.3% among 220,000; AID 1030; active = well fitted inhibition curve with a large enough effect, not every such curve was filed as active; inconclusive = small, poorly fitted or top-dose-only effect, or another doubt; inactive = no such curve, though single readings can be large or run the other way
Hits are given with their value; – = inactive; ? = inconclusive; · = no result shown; ! = not active in a repeat; [ ] = remark or other dose. Shown are actives, neighbours in structure and some others; about 11% of the full set was active somewhere. Unless noted, calls follow the shape of the dose curve; as a rule, active = well fitted curve in the direction sought with a large enough effect; inconclusive = small, poorly fitted or top-dose-only effect, or another doubt; inactive = no such curve, though single readings can be large; an effect the other way counts as inactive or inconclusive.

SMILES | PNC assembly inh | IMPase inh | IMPase Li cell | NPSR antag | HPGD block | ALDH1A1 block
COc1ccc2[nH]c(=O)c(CN(C(=O)COc3ccccc3)C(C)C)cc2c1 | – | – | · | ? | · | ?
COc1ccc2c(c1)C=C(CN1CCN(C(C)C)C(CCO)C1)CO2 (stereo not given) | · | · | · | – | · | –
Brc1cc2c(cc1/C=N/Nc1nc(N3CCOCC3)nc(N3CCOCC3)n1)OCO2 | – | – | – | – | – | 20µM
CCOc1cc(/C=C2\N=C(SC)SC2=O)cc([N+](=O)[O-])c1OC(C)=O | – | – | – | – | 16µM | 28µM
Fc1ccccc1NC(=S)Nc1cccc2cnccc12 | · | · | – | – | · | 18µM
O=C1CC(C(=O)O)c2ccccc2N1 (stereo not given) | – | – | · | – | · | –
NNC(=O)c1ccc(COc2ccccc2)cc1 | – | – | – | – | – | 2.24µM
Cc1ccc(C(C#N)c2ccc3c(C(F)(F)F)cc(C(F)(F)F)nc3n2)cc1 (stereo not given) | – | – | – | – | – | –
COc1cccc(CNC(=O)C2CCN(S(=O)(=O)c3cnc[nH]3)CC2)c1 | – | – | – | – | – | –
O=S(=O)(CCSc1nc2ccccc2s1)c1nc2ccccc2s1 | – | – | – | – | – | 0.1µM
COc1ccc(CCNS(=O)(=O)c2ccc3c(c2)oc(=O)n3C)cc1OC | ? | – | – | – | – | –
O=C(COc1ccc([N+](=O)[O-])cc1)NNC(=S)NC(=O)c1ccc(Br)cc1 | · | · | – | – | · | 8.9µM
O=C(NCC(c1cccnc1)N1CCN(c2ccc(F)cc2)CC1)c1ccc(F)cc1 (stereo not given) | – | – | – | – | – | 32µM
Cc1cccc(NC(=O)CSc2ccc(-c3ccco3)nn2)c1C | – | – | – | – | – | 24µM
CN(C)CCC(=O)c1ccc2c(c1)OCO2 | – | – | – | – | – | 0.0224µM
CC(C)=C1C(=O)NN(c2cccc(Cl)c2)C1=O | – | · | – | – | 7.9µM | –
O=C(c1ccc(N2CCOCC2)cc1)c1cccs1 | ? | –[1.84 µM] | – | – | 12.6µM | ?
CC1(C)NC(=O)N(CC(O)CN(Cc2ccccc2)Cc2ccccc2)C1=O (stereo not given) | ? | – | – | – | – | –
O=C(Nc1ccccc1N1CCCCC1)c1ccccc1F | ? | – | – | ? | – | ?
O=C(O)c1ccc(-n2nnnc2SCc2ccccc2F)cc1 | – | – | – | – | 16µM | ?
CCOc1ccc(C(=O)CN2CCN(S(=O)(=O)c3ccc(Br)cc3)CC2)cc1 | – | – | – | – | – | 22µM
COc1c(O)cc2oc3cc(O)c(CC=C(C)C)c(O)c3c(=O)c2c1CC=C(C)C | · | – | – | · | 28µM! | –
Cn1c(=O)c(C(=O)COC(=O)c2cc(-c3ccco3)nc3ccccc23)c(N)n(CC2CC2)c1=O | – | · | – | – | ? | ?
NC(=O)C1CCN(c2ccc([N+](=O)[O-])cc2Cl)CC1 | · | · | – | – | · | 20µM
O=C1CCN(Cc2ccccc2)S(=O)(=O)c2ccccc21 | · | · | · | – | · | ·
SMILES | PNC assembly inh | IMPase inh | IMPase Li cell | NPSR antag | HPGD block | ALDH1A1 block
O=C(CN1CCOCC1)NC1CC2CCC1C2 (stereo not given) | ? | – | – | – | – | 25.1µM
CSc1nc(N)nc(SCC(=O)CC(=O)OC(C)C)c1C#N | – | – | – | – | – | –
Cn1c(=O)[nH]c(=O)c2c1nc(SCCN1CCOCC1)n2CCCc1ccccc1 | ? | – | – | – | 35.5µM | –
O=C1OCC(CO)(CO)N=C1NNc1cc(Cl)ccc1Cl | – | – | – | – | ? | ?
CC(C)Cc1nc(N2CCN(C(=O)c3ccccc3)CC2)c(C#N)c2c1CCC2 | ? | – | – | 2µM | ? | ?
O=C1CN(C(=O)COC(=O)COc2ccc3c(c2)CCC3)c2ccccc2N1 | – | – | – | – | 14.1µM | ?
COc1ccccc1CNC(=O)CSc1nc(-c2ccc(OC)c(OC)c2)cc(C(F)(F)F)n1 | · | – | · | · | · | ·
CC1CCN(C(=O)CCCOc2ccc(Cl)cc2)CC1 | – | · | – | – | 2.82µM | ?
Cc1ccccc1CNC1CCCCC1 | ? | · | – | – | – | –
CCCC(=O)Oc1ccccc1C1SCc2cc(C)c(C)cc2CS1 | ? | – | · | – | · | –
Cc1cccc(C)c1-n1c(C)cc(/C=N/NC(=O)CSc2ncccn2)c1C | – | · | – | – | – | 10µM
